This is an account of results in PubChem BioAssay (NCATS).

The nature of one test: qHTS profiling of the MIPE4 collection as inhibitors of Plasmodium falciparum (DD2) proliferation (Rep 2) (AID 743346). Conditions: P. falciparum Dd2 in erythrocytes, SYBR Green DNA, 72 h; at 28.5 µM unless noted. The method, boiled down: (§1)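 Erythrocytes infected with P. falciparum (0.3% parasitemia, 2.5% hematocrit) incubated with compounds 72 h at 37 C, 5% CO2. Lysis with saponin/Triton buffer containing SYBR Green I, overnight at room temperature in the dark; DNA fluorescence (485/535 nm) normalised to 0.29 uM artemisinin and DMSO.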
(In general: qHTS replaces the single test concentration by a dilution series.)
Regarding `CO[C@@]12[C@H](COC(N)=O)C3=C(C(=O)C(C)=C(N)C3=O)N1C[C@@H]1N[C@@H]12`, the parasite growth, % of control (lower = inhibition) was 6.98%.

Turning to `CO[C@@H]1[C@@H](OC(N)=O)[C@@H](O)[C@H](Oc2ccc3c(O)c(NC(=O)c4ccc(O)c(CC=C(C)C)c4)c(=O)oc3c2C)OC1(C)C`, the parasite growth, % of control (lower = inhibition) amounted to 39.2%.

Turning to `Cc1ncc([N+](=O)[O-])n1CCO`, the parasite growth, % of control (lower = inhibition) is 96.3%.

For `CC(C)Cn1cnc2c(N)nc3ccccc3c21`, the parasite growth, % of control (lower = inhibition) stood at 32.3%.

For the compound `O=C(O)CSCC(=O)NC1CCSC1=O` (stereo not given), the parasite growth, % of control (lower = inhibition) was found to be 124%.

`Cc1onc(-c2ccccc2Cl)c1C(=O)N[C@@H]1C(=O)N2[C@@H]1SC(C)(C)[C@@H]2C(=O)O`: the parasite growth, % of control (lower = inhibition) is 79%.

For `CC1=CC(=O)c2ccccc2C1=O`, the parasite growth, % of control (lower = inhibition) worked out at 10.3%.

As to `CC(C)(Sc1cc(C(C)(C)C)c(O)c(C(C)(C)C)c1)Sc1cc(C(C)(C)C)c(O)c(C(C)(C)C)c1`, the parasite growth, % of control (lower = inhibition) was 24.6%.

On to `NS(=O)(=O)c1cc2c(cc1Cl)NC(C(Cl)Cl)NS2(=O)=O` (stereo not given), for which the parasite growth, % of control (lower = inhibition) stood at 65%.

With `C[C@]12C=CC(=O)C=C1CC[C@@H]1[C@@H]2C(=O)C[C@@]2(C)[C@H]1CC[C@]2(O)C(=O)CO`, the parasite growth, % of control (lower = inhibition) amounted to 82.6% [at 9.64 µM].

As for `COc1cc(NCc2ccc3nc(N)nc(N)c3c2C)cc(OC)c1OC`, the parasite growth, % of control (lower = inhibition) amounted to 10.9%.

As for `O=C(NCC1CN(c2ccc(N3CCOCC3=O)cc2)C(=O)O1)c1ccc(Cl)s1` (stereo not given), the parasite growth, % of control (lower = inhibition) was found to be 80.7%.

As to `Cc1nnc(NS(=O)(=O)c2ccc(N)cc2)s1`, the parasite growth, % of control (lower = inhibition) stood at 8.26%.

`C[C@@H](NCCCc1cccc(C(F)(F)F)c1)c1cccc2ccccc12`: the parasite growth, % of control (lower = inhibition) turned out to be 10.9%.

As to `COC(c1ccccc1)(c1ccccc1)[C@H](Oc1nc(C)cc(C)n1)C(=O)O`, the parasite growth, % of control (lower = inhibition) stood at 81.2%.

For the compound `COc1cc(NS(=O)(=O)c2ccc(N)cc2)nc(OC)n1`, the parasite growth, % of control (lower = inhibition) is 87.6%.

Another test is described as follows: qHTS profiling of the MIPE4 collection as inhibitors of Plasmodium falciparum (HB3) proliferation (AID 743347).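 Note: plate controls were DMSO vehicle wells for no effect and artemisinin wells for full effect.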 Conditions: P. falciparum HB3 in erythrocytes, SYBR Green DNA, 72 h; at 28.5 µM unless noted. The method, boiled down:
as §1
For the compound `CNCC[C@H](Oc1cccc2ccccc12)c1cccs1`, the growth, % of control worked out at 3.44%.

Consider `NC(=O)c1cccc(N)c1`, for which the growth, % of control worked out at 54.9%.

Turning to `N=C(N)c1ccc(OCCCCCOc2ccc(C(=N)N)cc2)cc1`, the growth, % of control is 3.03%.

In the case of `CC(C(=O)O)c1ccc2c(c1)CC(=O)c1ccccc1S2` (stereo not given), the growth, % of control amounted to 97.8%.

Turning to `CCc1cc(C(N)=S)ccn1`, the growth, % of control turned out to be 2.68%.

The compound `C[C@@H]1CN(c2c(F)c(N)c3c(=O)c(C(=O)O)cn(C4CC4)c3c2F)C[C@H](C)N1` displayed a growth, % of control of 72.3% [at 9.64 µM].

`S=P(N1CC1)(N1CC1)N1CC1` displayed a growth, % of control of 3.94%.

Compound `COc1nc(N)nc2c1ncn2[C@@H]1O[C@H](CO)[C@@H](O)[C@@H]1O` had a growth, % of control of 85.6%.

The compound `CCCCCCNC(=O)n1cc(F)c(=O)[nH]c1=O` displayed a growth, % of control of 71.2%.

For the compound `CCN1CCCC1CNC(=O)c1cc(S(N)(=O)=O)ccc1OC` (stereo not given), the growth, % of control was determined as 70.9%.

`CC[C@H](C)C(=O)O[C@H]1C[C@@H](C)C=C2C=C[C@H](C)[C@H](CC[C@@H]3C[C@@H](O)CC(=O)O3)[C@H]21` yielded a growth, % of control of 85.6%.

`COc1ccc(-c2ccc3cc(C(=O)O)ccc3c2)cc1C12CC3CC(CC(C3)C1)C2` returned a growth, % of control of 111%.

The compound `CCOC(=O)c1ccc(C#Cc2ccc3c(c2)C(C)(C)CCS3)nc1` registered a growth, % of control of 50.6%.

As for `CC(C)OC(=O)C(C(=O)OC(C)C)=C1SC=CS1`, the growth, % of control was 91.6%.

As to `CNC1CCCN(c2c(F)cc3c(=O)c(C(=O)O)cn(C4CC4)c3c2OC)C1` (stereo not given), the growth, % of control stood at 22.8%.

For `O[C@@H](CNC[C@H](O)[C@H]1CCc2cc(F)ccc2O1)[C@@H]1CCc2cc(F)ccc2O1`, the growth, % of control stood at 8.28%.

For `CN(C)CCc1c[nH]c2ccc(C[C@H]3COC(=O)N3)cc12`, the growth, % of control amounted to 91.4%.

Take `COc1ncnc(NS(=O)(=O)c2ccc(N)cc2)c1OC`: the growth, % of control amounted to 747%.

`CO[C@@]12[C@H](COC(N)=O)C3=C(C(=O)C(C)=C(N)C3=O)N1C[C@@H]1N[C@@H]12`: the growth, % of control was found to be 2.97%.

The compound `CO[C@@H]1[C@@H](OC(N)=O)[C@@H](O)[C@H](Oc2ccc3c(O)c(NC(=O)c4ccc(O)c(CC=C(C)C)c4)c(=O)oc3c2C)OC1(C)C` registered a growth, % of control of 45.7%.

In turn, `Cc1ncc([N+](=O)[O-])n1CCO` returned a growth, % of control of 85.1%.

As to `CC(C)Cn1cnc2c(N)nc3ccccc3c21`, the growth, % of control stood at 58.5%.

On to `O=C(O)CSCC(=O)NC1CCSC1=O` (stereo not given), for which the growth, % of control is 99.2%.

With `Cc1onc(-c2ccccc2Cl)c1C(=O)N[C@@H]1C(=O)N2[C@@H]1SC(C)(C)[C@@H]2C(=O)O`, the growth, % of control is 108%.

Consider `CC1=CC(=O)c2ccccc2C1=O`, for which the growth, % of control is 23.6%.

In turn, `CC(C)(Sc1cc(C(C)(C)C)c(O)c(C(C)(C)C)c1)Sc1cc(C(C)(C)C)c(O)c(C(C)(C)C)c1` had a growth, % of control of 19.1%.

`NS(=O)(=O)c1cc2c(cc1Cl)NC(C(Cl)Cl)NS2(=O)=O` (stereo not given) had a growth, % of control of 60.5%.

`C[C@]12C=CC(=O)C=C1CC[C@@H]1[C@@H]2C(=O)C[C@@]2(C)[C@H]1CC[C@]2(O)C(=O)CO` showed a growth, % of control of 104% [at 9.64 µM].

In turn, `COc1cc(NCc2ccc3nc(N)nc(N)c3c2C)cc(OC)c1OC` came in with a growth, % of control of 19.6%.

`O=C(NCC1CN(c2ccc(N3CCOCC3=O)cc2)C(=O)O1)c1ccc(Cl)s1` (stereo not given) came in with a growth, % of control of 59.9%.

`Cc1nnc(NS(=O)(=O)c2ccc(N)cc2)s1` gave a growth, % of control of 38.9%.

Consider `C[C@@H](NCCCc1cccc(C(F)(F)F)c1)c1cccc2ccccc12`, for which the growth, % of control amounted to 4.3%.

The compound `COC(c1ccccc1)(c1ccccc1)[C@H](Oc1nc(C)cc(C)n1)C(=O)O` came in with a growth, % of control of 105%.

On to `COc1cc(NS(=O)(=O)c2ccc(N)cc2)nc(OC)n1`, for which the growth, % of control stood at 91%.
